From PubChem BioAssay (EPA / NIEHS) come the findings set out here.

Assay [1] deals with human Peroxisome Proliferator-activated Receptor alpha (PPARa), PPARA (gene 5465) (UniProt Q07869). Kind of assay: ATG_PPARa_TRANS: Attagene TRANS-FACTORIAL HepG2 Assay for human Peroxisome Proliferator-activated Receptor alpha (PPARa) (AID 2283001).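 On AC50: potency for gain of reporter signal over DMSO so agonist or activator.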 The gist of the method: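 Measures transcriptional activity of an exogenous chimeric PPARa-Gal4 protein in transiently transfected HepG2 cells after 24 h dosing. Reporter mRNA quantified via RT-PCR and capillary electrophoresis; DMSO served as negative control.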

In assay [2] the target is human Peroxisome Proliferator-activated Receptor delta (PPARd), PPARD (gene 5467) (UniProt Q03181). Put plainly: ATG_PPARd_TRANS: Attagene TRANS-FACTORIAL HepG2 Assay for human Peroxisome Proliferator-activated Receptor delta (PPARd) (AID 2283002). The gist of the method: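 HepG2 cells transiently transfected with GAL4-UAS multiplexed reporter units driven by exogenous chimeric NR-GAL4 proteins; 24 h compound exposure. Reporter mRNA measured by RT-PCR, 6-FAM primer extension, HpaI digestion and capillary electrophoresis; gain of signal fitted relative to DMSO.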

Read-out in assay [3]: Intercellular Adhesion Molecule 1 (ICAM1), ICAM1 (gene 3383)
Kind of assay: BSK_3C_ICAM1: BioMAP Diversity Plus: 3C Assay for Intercellular Adhesion Molecule 1 (ICAM1) Biomarker Activity (AID 2283003; active means hit-call score of the fitted dose curve at least 0.9, where 1 is the maximum; inactive means score below 0.9). As to conditions: primary human endothelial cells (HUVEC); actives raise or lower the signal. In short, it runs like this:
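Primary human umbilical vein endothelial cells in the BioMAP 3C system were exposed to chemicals for 24 h, then ICAM-1 was quantified by ELISA. Activity was fitted bidirectionally against the DMSO negative control baseline.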

The nature of assay [4]: BSK_3C_Proliferation: Cell Proliferation Assessment in the BioMAP Diversity Plus: 3C Assay (AID 2283006; active means hit-call score of the fitted dose curve at least 0.9, where 1 is the maximum; inactive means score below 0.9;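 on AC50: potency may reflect either rise or fall in cell number versus DMSO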). Particulars: primary human endothelial cells (HUVEC). The gist of the method: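 Human umbilical vein endothelial cells were grown sub-confluent and exposed to chemical for 48 h, then fixed with 10% TCA and stained with 0.1% sulforhodamine B; absorbance at 560 nm gave relative cell number, fitted bidirectionally against DMSO baseline.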

Assay [5] concerns the target Peroxisome proliferator-activated receptor gamma (Homo sapiens) (UniProt P37231). Kind of assay: ATG_PPARg_TRANS: Attagene TRANS-FACTORIAL HepG2 Assay for human Peroxisome Proliferator-activated Receptor-gamma (PPARg) (AID 2283007). The gist of the method:
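Liver-derived HepG2 cells expressing an exogenous NR-Gal4 chimera alongside GAL4-UAS reporter genes; 24 h exposure. Fluorescence of reporter RT-PCR products, separated by capillary electrophoresis, gives mRNA induction relative to DMSO.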

In assay [6] the target is Nuclear receptor subfamily 1 group I member 2 (Homo sapiens) (UniProt O75469). Kind of assay: ATG_PXR_TRANS: Attagene TRANS-FACTORIAL HepG2 Assay for human Pregnane X Receptor (PXR) (AID 2283008). In short, it runs like this:
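Measures mRNA induction of a GAL4-UAS-driven reporter in human HepG2 cells transiently expressing PXR fused to Gal4, following 24 h treatment. DMSO served as negative control and baseline.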

The target in assay [7] is human RAR-related Orphan Receptor gamma (RORg), RORC (gene 6097) (UniProt P51449). Kind of assay: ATG_RORg_TRANS: Attagene TRANS-FACTORIAL HepG2 Assay for human RAR-related Orphan Receptor gamma (RORg) (AID 2283011). The gist of the method:
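Readout: reporter transcript induction (RT-PCR, fluorescent primer extension, capillary electrophoresis) after 24 h compound exposure of transiently transfected HepG2 cells carrying a RORg-Gal4 chimera and GAL4-UAS reporters; DMSO served as baseline, with increasing signal fitted.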

In assay [8] the target is Retinoic acid receptor RXR-alpha (Homo sapiens) (UniProt P19793). Kind of assay: ATG_RXRa_TRANS: Attagene TRANS-FACTORIAL HepG2 Assay for human Retinoid X Receptor alpha (RXRa) (AID 2283012). In short, it runs like this: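 HepG2 cells transiently transfected with multiplexed GAL4-UAS reporter units and chimeric NR-GAL4 fusions, dosed 24 h. Reporter mRNA measured by RT-PCR, FAM labelling, HpaI digestion and capillary electrophoresis; gain-of-signal fitted relative to DMSO baseline.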

Assay [9] has as its target human Retinoid X Receptor beta (RXRb), RXRB (gene 6257) (UniProt P28702). Put plainly: ATG_RXRb_TRANS: Attagene TRANS-FACTORIAL HepG2 Assay for human Retinoid X Receptor beta (RXRb) (AID 2283013). In short, it runs like this: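 HepG2 cells transiently transfected with multiplexed reporter units driven by GAL4-UAS and exogenous chimeric NR-Gal4 proteins; treated 24 h. Reporter mRNA measured by RT-PCR, 6-FAM labelling and capillary electrophoresis; gain-of-signal fitted versus DMSO baseline.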

Read-out in assay [10]: E-selectin (Homo sapiens) (UniProt P16581)
Put plainly: BSK_3C_Eselectin: BioMAP Diversity Plus: 3C Assay for Eselectin Biomarker Activity (AID 2283015; active means hit-call score of the fitted dose curve at least 0.9, where 1 is the maximum; inactive means score below 0.9;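 on outcome: cell surface E-selectin protein quantified by ELISA 24 h after dosing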). Particulars: primary human endothelial cells (HUVEC); actives raise or lower the signal. The gist of the method:
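Primary human umbilical vein endothelial cells (3C system) were dosed with chemical and cell-surface E-selectin measured by ELISA 24 h later. Bidirectional curve fitting used DMSO as negative control and baseline.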

Read-out in assay [11]: Interleukin-1 alpha (IL1a), IL1A (gene 3552)
Put plainly: BSK_BE3C_IL1a: BioMAP Diversity Plus: BE3C Assay for Interleukin-1 alpha (IL1a) Biomarker Activity (AID 2283016; active means hit-call score of the fitted dose curve at least 0.9, where 1 is the maximum; inactive means score below 0.9). As to conditions: primary human bronchial epithelial cells; actives raise or lower the signal. The gist of the method: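 Human primary bronchial epithelial cells (BE3C system) were dosed with compound and IL-1a measured by ELISA 24 h later. Activity was fitted bidirectionally against DMSO baseline; cytotoxicity was tracked in parallel cultures by SRB total-protein staining.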

Read-out in assay [12]: Monocyte Chemoattractant Protein-1 (MCP1), CCL2 (gene 6347)
Kind of assay: BSK_3C_MCP1: BioMAP Diversity Plus: 3C Assay for Monocyte Chemoattractant Protein-1 (MCP1) Biomarker Activity (AID 2283017; active means hit-call score of the fitted dose curve at least 0.9, where 1 is the maximum; inactive means score below 0.9). Particulars: primary human endothelial cells (HUVEC); actives raise or lower the signal. In short, it runs like this: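 Primary human umbilical vein endothelial cells (3C system) were exposed to test chemical for 24 h, after which MCP-1 was quantified by ELISA. Activity was fitted bidirectionally against DMSO as negative control and baseline.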

Read-out in assay [13]: Monocyte Chemoattractant Protein-1 (MCP1), CCL2 (gene 6347)
Put plainly: BSK_4H_MCP1: BioMAP Diversity Plus: 4H Assay for Monocyte Chemoattractant Protein-1 (MCP1) Biomarker Activity (AID 2283018; active means hit-call score of the fitted dose curve at least 0.9, where 1 is the maximum; inactive means score below 0.9). As to conditions: primary human endothelial cells (HUVEC); actives raise or lower the signal. The gist of the method:
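Human umbilical vein endothelial cells (4H system) dosed with chemical; MCP-1 measured by ELISA 24 h after dosing. Bidirectional curve fitting against DMSO negative control as baseline; parallel SRB total-protein staining tracks overt cytotoxicity.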

Read-out in assay [14]: Human Leukocyte Antigen - DR isotype (HLADR), HLA-DRA (gene 3122)
Put plainly: BSK_3C_HLADR: BioMAP Diversity Plus: 3C Assay for Human Leukocyte Antigen - DR isotype (HLADR) Biomarker Activity (AID 2283019; active means hit-call score of the fitted dose curve at least 0.9, where 1 is the maximum; inactive means score below 0.9;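 on outcome: ELISA of cell-surface HLA-DR on HUVEC 24 h after dosing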). As to conditions: primary human endothelial cells (HUVEC); actives raise or lower the signal. In short, it runs like this:
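Primary human umbilical vein endothelial cells (3C system) were dosed with compound and cell-surface HLA-DR was quantified by ELISA at 24 h. Activity was fitted bidirectionally against DMSO as negative control and baseline.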

Read-out in assay [15]: Interleukin-8 (IL8), CXCL8 (gene 3576)
Kind of assay: BSK_3C_IL8: BioMAP Diversity Plus: 3C Assay for Interleukin-8 (IL8) Biomarker Activity (AID 2283020; active means hit-call score of the fitted dose curve at least 0.9, where 1 is the maximum; inactive means score below 0.9). As to conditions: primary human endothelial cells (HUVEC); actives raise or lower the signal. In short, it runs like this: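 Primary human umbilical vein endothelial cells (3C system) were exposed to test chemical for 24 h, then IL-8 was quantified by ELISA. Responses were fitted bidirectionally against DMSO vehicle as baseline.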

Read-out in assay [16]: Monokine induced gamma interferon (MIG), CXCL9 (gene 4283)
Put plainly: BSK_3C_MIG: BioMAP Diversity Plus: 3C Assay for Monokine induced gamma interferon (MIG) Biomarker Activity (AID 2283021; active means hit-call score of the fitted dose curve at least 0.9, where 1 is the maximum; inactive means score below 0.9;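 on AC50: MIG protein level measured by immunoassay in the treated endothelial cultures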). Particulars: primary human endothelial cells (HUVEC); actives raise or lower the signal. The gist of the method:
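Primary human umbilical vein endothelial cells in the 3C system were exposed to chemical for 24 h, after which MIG was quantified by ELISA. Activity was fitted bidirectionally against DMSO as negative control and baseline.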

Assay [17] deals with human Thyroid Receptor alpha (THRa1), THRA (gene 7067) (UniProt P10827). Kind of assay: ATG_THRa1_TRANS: Attagene TRANS-FACTORIAL HepG2 Assay for human Thyroid Receptor alpha (THRa1) (AID 2283014). In short, it runs like this:
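HepG2 cells transiently transfected with multiplexed GAL4-UAS reporter units for exogenous chimeric THRa1-Gal4; reporter mRNA measured 24 h after dosing by RT-PCR, 6-FAM labelling, HpaI digestion and capillary electrophoresis. Gain-of-signal fitted versus DMSO baseline.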

The target of assay [18] is human Retinoic Acid Receptor gamma (RARg), RARG (gene 5916) (UniProt P13631). Put plainly: ATG_RARg_TRANS: Attagene TRANS-FACTORIAL HepG2 Assay for human Retinoic Acid Receptor gamma (RARg) (AID 2283009). The gist of the method:
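HepG2 cells transiently transfected with multiplexed reporter units expressing chimeric RARg-GAL4 and GAL4-UAS-driven reporters; 24 h compound exposure. Reporter mRNA quantified by RT-PCR with fluorescent labelling and capillary electrophoresis; gain-of-signal fitted relative to DMSO baseline.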

Structures are written as SMILES. Where “and” joins values, the source holds several entries; their conditions need not be identical. Equal entries are not always repeated. Results filed as inconclusive are left out. Where a structure was tested more than once in an assay, its records may differ in their call. Calls of active or inactive are those of the source. How the source made its calls, unless noted: active means hit-call score of the fitted dose curve at least 0.9, where 1 is the maximum; inconclusive means response in the unintended direction; inactive means score below 0.9.

human Peroxisome Proliferator-activated Receptor delta (PPARd), PPARD (gene 5467), sequence (Q03181 whole entry, looked up, the tested form may be a part): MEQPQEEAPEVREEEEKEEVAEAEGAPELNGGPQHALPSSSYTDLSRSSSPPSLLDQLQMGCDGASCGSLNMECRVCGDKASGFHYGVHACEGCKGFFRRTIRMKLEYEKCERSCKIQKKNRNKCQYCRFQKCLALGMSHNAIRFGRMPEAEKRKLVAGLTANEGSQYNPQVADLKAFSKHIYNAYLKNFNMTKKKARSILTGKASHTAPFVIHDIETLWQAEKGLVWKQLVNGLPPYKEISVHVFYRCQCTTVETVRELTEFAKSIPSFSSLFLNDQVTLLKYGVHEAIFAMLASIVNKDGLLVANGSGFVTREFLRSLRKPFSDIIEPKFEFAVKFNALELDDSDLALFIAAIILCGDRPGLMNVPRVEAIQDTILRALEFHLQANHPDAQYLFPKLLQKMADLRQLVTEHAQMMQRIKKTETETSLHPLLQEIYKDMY
Nuclear receptor subfamily 1 group I member 2 (Homo sapiens), sequence (O75469 whole entry, looked up, the tested form may be a part): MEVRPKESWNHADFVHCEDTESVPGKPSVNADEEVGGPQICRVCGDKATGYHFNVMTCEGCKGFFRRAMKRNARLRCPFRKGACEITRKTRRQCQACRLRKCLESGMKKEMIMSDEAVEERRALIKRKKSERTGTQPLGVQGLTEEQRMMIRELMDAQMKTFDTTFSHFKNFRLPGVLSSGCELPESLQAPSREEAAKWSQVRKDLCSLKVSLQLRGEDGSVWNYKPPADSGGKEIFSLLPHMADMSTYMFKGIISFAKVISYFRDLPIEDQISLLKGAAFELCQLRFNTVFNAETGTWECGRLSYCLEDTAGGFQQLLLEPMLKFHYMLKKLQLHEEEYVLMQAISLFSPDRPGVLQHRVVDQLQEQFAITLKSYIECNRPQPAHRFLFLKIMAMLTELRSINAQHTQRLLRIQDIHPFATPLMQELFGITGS
E-selectin (Homo sapiens), sequence (P16581 whole entry, looked up): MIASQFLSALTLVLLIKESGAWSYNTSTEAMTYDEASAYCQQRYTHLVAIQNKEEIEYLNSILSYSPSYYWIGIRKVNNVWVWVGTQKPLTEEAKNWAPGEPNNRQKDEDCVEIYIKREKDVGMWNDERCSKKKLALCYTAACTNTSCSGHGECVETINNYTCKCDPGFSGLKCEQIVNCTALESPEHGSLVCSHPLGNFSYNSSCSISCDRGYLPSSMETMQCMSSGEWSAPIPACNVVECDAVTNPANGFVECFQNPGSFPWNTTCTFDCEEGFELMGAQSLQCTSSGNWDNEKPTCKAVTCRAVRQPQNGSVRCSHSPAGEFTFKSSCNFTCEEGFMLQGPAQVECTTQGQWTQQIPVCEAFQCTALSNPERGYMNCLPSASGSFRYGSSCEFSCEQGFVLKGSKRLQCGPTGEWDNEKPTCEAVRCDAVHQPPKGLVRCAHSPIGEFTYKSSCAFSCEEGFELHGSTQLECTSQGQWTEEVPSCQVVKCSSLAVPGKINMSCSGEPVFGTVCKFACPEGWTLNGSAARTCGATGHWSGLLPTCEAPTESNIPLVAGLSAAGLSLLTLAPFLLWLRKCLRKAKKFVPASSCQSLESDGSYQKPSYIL
Retinoic acid receptor RXR-alpha (Homo sapiens), sequence (P19793 whole entry, looked up, the tested form may be a part): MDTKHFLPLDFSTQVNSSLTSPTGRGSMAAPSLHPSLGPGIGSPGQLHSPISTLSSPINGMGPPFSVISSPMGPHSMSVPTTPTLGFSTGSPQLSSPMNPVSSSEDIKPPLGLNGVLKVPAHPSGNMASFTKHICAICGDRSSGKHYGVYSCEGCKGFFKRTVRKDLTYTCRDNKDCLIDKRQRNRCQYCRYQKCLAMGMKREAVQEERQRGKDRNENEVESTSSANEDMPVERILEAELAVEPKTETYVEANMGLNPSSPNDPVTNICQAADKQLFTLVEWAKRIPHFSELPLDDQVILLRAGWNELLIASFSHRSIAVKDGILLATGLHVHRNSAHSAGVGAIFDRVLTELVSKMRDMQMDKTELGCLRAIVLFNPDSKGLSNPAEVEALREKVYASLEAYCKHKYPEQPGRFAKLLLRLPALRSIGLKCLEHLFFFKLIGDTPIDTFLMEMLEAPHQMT
human Peroxisome Proliferator-activated Receptor alpha (PPARa), PPARA (gene 5465), sequence (Q07869 whole entry, looked up, the tested form may be a part): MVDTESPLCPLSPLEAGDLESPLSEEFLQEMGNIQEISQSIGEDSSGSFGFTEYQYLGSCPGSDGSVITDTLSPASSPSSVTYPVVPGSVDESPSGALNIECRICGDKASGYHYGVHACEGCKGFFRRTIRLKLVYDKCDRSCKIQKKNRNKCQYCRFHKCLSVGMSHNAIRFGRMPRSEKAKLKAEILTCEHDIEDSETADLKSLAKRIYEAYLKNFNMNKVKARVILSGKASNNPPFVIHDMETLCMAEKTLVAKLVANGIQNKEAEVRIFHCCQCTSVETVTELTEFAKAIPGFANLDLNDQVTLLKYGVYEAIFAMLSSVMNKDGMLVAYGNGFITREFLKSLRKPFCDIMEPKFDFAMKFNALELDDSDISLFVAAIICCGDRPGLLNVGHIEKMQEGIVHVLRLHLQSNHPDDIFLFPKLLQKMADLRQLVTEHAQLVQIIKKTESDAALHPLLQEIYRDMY
human RAR-related Orphan Receptor gamma (RORg), RORC (gene 6097), sequence (P51449 whole entry, looked up, the tested form may be a part): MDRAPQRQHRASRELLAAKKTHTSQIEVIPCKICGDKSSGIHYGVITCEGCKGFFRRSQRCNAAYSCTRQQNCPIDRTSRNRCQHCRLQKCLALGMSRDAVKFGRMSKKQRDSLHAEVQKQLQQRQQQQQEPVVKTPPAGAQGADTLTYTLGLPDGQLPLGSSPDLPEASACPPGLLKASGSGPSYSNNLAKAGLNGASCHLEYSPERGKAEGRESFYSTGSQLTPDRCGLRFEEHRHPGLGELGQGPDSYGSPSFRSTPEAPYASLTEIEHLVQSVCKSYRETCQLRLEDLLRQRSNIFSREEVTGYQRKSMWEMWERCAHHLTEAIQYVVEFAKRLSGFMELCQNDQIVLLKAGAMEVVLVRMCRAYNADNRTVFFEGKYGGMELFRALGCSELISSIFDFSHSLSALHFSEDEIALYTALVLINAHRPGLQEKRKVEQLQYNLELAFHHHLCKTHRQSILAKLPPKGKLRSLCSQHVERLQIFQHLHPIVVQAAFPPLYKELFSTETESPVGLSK
human Thyroid Receptor alpha (THRa1), THRA (gene 7067), sequence (P10827 whole entry, looked up, the tested form may be a part): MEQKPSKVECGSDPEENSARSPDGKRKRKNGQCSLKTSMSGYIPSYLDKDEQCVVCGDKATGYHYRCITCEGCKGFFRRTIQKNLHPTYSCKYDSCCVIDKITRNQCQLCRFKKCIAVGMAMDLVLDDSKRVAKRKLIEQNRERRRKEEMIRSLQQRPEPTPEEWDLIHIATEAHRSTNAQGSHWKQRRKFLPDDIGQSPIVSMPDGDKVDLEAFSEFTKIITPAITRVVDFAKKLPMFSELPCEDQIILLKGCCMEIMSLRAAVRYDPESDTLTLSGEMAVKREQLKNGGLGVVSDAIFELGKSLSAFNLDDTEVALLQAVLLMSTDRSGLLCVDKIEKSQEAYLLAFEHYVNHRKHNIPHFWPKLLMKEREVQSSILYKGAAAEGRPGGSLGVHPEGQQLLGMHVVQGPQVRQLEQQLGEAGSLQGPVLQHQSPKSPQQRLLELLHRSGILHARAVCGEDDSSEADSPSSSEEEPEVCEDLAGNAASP
human Retinoid X Receptor beta (RXRb), RXRB (gene 6257), sequence (P28702 whole entry, looked up, the tested form may be a part): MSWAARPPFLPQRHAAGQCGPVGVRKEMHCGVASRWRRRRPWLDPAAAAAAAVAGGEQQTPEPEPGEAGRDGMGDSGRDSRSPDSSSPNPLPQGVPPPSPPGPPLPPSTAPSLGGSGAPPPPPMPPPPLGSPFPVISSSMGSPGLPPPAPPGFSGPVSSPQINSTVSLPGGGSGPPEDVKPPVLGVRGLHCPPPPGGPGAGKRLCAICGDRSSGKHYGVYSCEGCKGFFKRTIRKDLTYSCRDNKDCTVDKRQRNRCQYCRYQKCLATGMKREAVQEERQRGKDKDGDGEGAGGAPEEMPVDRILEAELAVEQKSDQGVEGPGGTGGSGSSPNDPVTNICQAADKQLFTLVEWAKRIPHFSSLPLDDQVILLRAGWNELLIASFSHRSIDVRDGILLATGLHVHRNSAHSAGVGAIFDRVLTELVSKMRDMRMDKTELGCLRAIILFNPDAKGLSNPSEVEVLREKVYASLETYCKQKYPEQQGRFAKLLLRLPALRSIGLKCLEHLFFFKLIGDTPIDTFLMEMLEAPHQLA
human Retinoic Acid Receptor gamma (RARg), RARG (gene 5916), sequence (P13631 whole entry, looked up, the tested form may be a part): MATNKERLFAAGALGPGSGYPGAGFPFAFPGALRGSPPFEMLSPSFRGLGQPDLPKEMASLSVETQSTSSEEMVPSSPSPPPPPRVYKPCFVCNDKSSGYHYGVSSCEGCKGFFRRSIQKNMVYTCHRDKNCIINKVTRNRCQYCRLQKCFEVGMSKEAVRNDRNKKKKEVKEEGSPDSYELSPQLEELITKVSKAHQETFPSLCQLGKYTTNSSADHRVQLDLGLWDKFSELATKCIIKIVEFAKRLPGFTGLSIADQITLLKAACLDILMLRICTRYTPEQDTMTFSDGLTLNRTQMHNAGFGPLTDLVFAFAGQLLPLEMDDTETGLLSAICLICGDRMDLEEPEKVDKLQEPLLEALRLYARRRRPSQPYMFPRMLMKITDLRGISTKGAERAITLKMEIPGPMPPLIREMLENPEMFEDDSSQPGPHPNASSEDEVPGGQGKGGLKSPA
Peroxisome proliferator-activated receptor gamma (Homo sapiens), sequence (P37231 whole entry, looked up, the tested form may be a part): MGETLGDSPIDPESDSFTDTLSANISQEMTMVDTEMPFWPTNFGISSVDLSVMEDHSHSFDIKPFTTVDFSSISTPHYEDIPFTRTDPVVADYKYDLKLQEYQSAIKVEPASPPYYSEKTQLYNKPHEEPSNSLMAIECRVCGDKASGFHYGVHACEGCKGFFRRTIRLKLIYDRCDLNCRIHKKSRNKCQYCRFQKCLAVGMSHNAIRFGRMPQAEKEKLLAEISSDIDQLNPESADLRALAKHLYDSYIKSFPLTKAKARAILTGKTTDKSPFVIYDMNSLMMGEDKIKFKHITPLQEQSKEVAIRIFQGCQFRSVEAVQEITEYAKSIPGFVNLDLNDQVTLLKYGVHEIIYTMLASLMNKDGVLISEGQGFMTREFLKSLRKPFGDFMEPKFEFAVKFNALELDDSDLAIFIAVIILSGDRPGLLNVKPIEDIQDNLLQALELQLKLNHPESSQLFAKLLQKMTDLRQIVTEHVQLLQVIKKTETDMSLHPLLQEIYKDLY

As to `Cc1ncc(CO)c(CO)c1O`, the result in assay [1], in assay [2], in [3], in assay [4], in assay [5] and in assay [6] was inactive. Further, the result in assay [7], in assay [8], in [9], in assay [10], in assay [11] and in assay [12] was inactive. In addition, the outcome in assay [13], in assay [14], in assay [15] and in assay [16] was inactive.

What is called AC50 is the concentration giving half of the maximal activity seen. Turning to `Cc1occc1C(=O)Nc1ccc(C(=O)N2CCC(F)(F)/C(=C\C(=O)N3CCC(N4CCCCC4)CC3)c3ccccc32)cc1`, the AC50 in [1] was 53 µM (active); in [5] it was 59.6 µM (active); in assay [6], 25.5 µM (active); in assay [9], 55.2 µM (active); in [17], 53.8 µM (active). The outcome in assay [3], in assay [4], in assay [10], in [11], in assay [12] and in [13] was inactive. Moreover, the result in assay [14] and in [15] was inactive.

`Clc1cc(Cl)c2c(c1)N=C1CCCCCN1C2`: the call in [1], in assay [2], in assay [4], in [18], in assay [7] and in assay [8] was inactive. Besides, the outcome in assay [10], in assay [11], in assay [12], in assay [13], in assay [14] and in [15] was inactive. The AC50 in assay [6] is 20.2 µM (active).

As for `NCc1cccc(C2CCN(C(=O)c3ccc(C#Cc4ccccc4F)o3)CC2)c1`, the AC50 is 0.909 µM (active) in assay [1]; 8.67 µM (active) in assay [4]; 8.45 µM (active) in [6]; 35.6 µM (active) in assay [10]; 15 µM (active) in [11]; 20.8 µM (active) in assay [12]. Besides, the AC50 in assay [13] is 20 µM (active); in [14], 11.3 µM (active); in [15], 23.1 µM (active); in assay [16], 36.2 µM (active). The call in assay [2], in [7], in assay [8], in assay [9] and in [17] was inactive.

With `CCCCOC(=O)c1ccc(O)cc1`, the compound was classed as inactive in assay [1], in assay [2], in [4], in assay [6], in [18] and in assay [8]. Also, the compound was called inactive in [9], in [17], in assay [10], in assay [11], in assay [12] and in [13]. For the same compound, the outcome in [14], in assay [15] and in [16] was inactive. For the same compound, in assay [9], the AC50 was 26.9 µM (active) and 26.4 µM (active).
